# Measurements reported in PubChem BioAssay AID463173 (ICCB-Longwood Screening Facility, Harvard Medical School, 2010).
# Hit rate of the full screen: of about 52,000 compounds, about 4,300 (8.3%) were called active. What follows is part of a selection rich in actives, with near analogues and random picks from the rest. A number with no mark means an inactive call. Cut-off read from the data, not from the text of the source: active = survival mostly below about 52% (no sharp cut-off); inactive = mostly above about 56%.
# Tested on: DeltatarO mutant
# Assay: growth inhibition of S. aureus wild type versus tarO mutant, primary screen, teichoic acid synthesis inhibitors, RN4220, OD600 (AID 463173)
# Details: OD600, 18 h, active compounds read low, screened at 18.75 µg/mL (by protocol)
row,Compound,survival
1,Cc1cc(C)n(-c2nc3ccccc3nc2Nc2ccc(Cl)cc2Cl)n1,75%
2,COc1ccccc1CNC(=O)C(C)n1ccc2cc(S(=O)(=O)N3CCCC3)ccc21 (stereo unspecified),81%
3,COc1cccc(Cc2nc3ccccc3nc2SCC(=O)Nc2ccccc2F)c1,67%
4,CCCCNC(=O)c1cc2n(n1)CCCN(Cc1ccc(C)cc1)C2=O,32% (active)
5,CCc1nn(CC(=O)N2CCN(c3cccc(OC)c3)CC2)c(=O)c2cc3occc3n12,91%
6,N#Cc1nc(/C=C/c2ccc(F)cc2)oc1N1CCN(c2ccccc2)CC1,73%
7,CCc1cccc(NC(=O)CCc2c(C)nc3c(c2C)c(=O)n(C)c(=O)n3C)c1,93%
8,Cc1cc(C)cc(NC(=O)c2sc3nc[nH]c(=O)c3c2C)c1,91%
9,CCCCNC(=O)c1c(C)oc2ncn(CC(C)C)c(=O)c12,6% (active)
10,Nc1nc(N)c(S(=O)(=O)c2ccccc2)c(Nc2ccc(F)cc2)n1,72%
11,CCc1ccc(NC(=O)N2CCOc3ccc(Cl)cc32)cc1,65%
12,Cc1ccc2c(=O)cc(C(=O)Nc3c(C(=O)Nc4cccc(Cl)c4)oc4ccccc34)oc2c1,36% (active)
13,COC(=O)c1cc2occc2n1CC(=O)Nc1ccc(C(C)C)cc1,93%
14,Cc1ccc(NC(=O)N2CC3CCCN3c3ccccc32)c(C)c1 (stereo unspecified),86%
15,COc1cccc(-n2cc(C(=O)Nc3cccc(C(F)(F)F)c3)c3ccccc3c2=O)c1,61%
16,CCCCn1c(=O)c2oc3ccccc3c2n(CC(=O)Nc2cccc(Cl)c2C)c1=O,52%
17,Cc1cccc(NC(=O)CCn2cnnn2)c1,79%
18,COc1ccc(N=C2SCC(=O)N2C)cc1,76%
19,COc1nc(C)ccc1-c1noc(-c2ccccc2)n1,102%

row,Compound,survival
1,CCCCCCC1CCC(C(=O)NC(C(=O)O)C(C)C)CC1 (stereo unspecified),49%
2,O=C(CSc1cn(CC(=O)N2CCCC2)c2ccccc12)Nc1ccccc1C(F)(F)F,66%
3,Cc1cccc(OCC(=O)Nc2cccc3cccnc23)c1C,60% (active)
4,CCOc1ccc(-c2cn3c(n2)sc2cc(C(=O)NCCCN(CC)CC)ccc23)cc1,15% (active)
5,Cc1cccc(C(=O)Nc2nc(-c3nnn(-c4cc(C)ccc4C)c3C)ns2)c1,94%
6,Cc1nn(C(=O)c2ccccc2F)c(C)c1S(=O)(=O)N1CCCCCC1,83%
7,COc1ccccc1NC(=O)Cn1ccn(-c2cc(C)cc(C)c2)c(=O)c1=O,55%
8,CN(C)c1ccc(CNC(=O)CCCN2C(=O)c3cccnc3Oc3ccc(Cl)cc32)cc1,81%
9,CCOC(=O)C1CCN(c2nc(-c3ccc(Br)cc3)nc3ccccc23)CC1,83%
10,COc1cccc2cc(C(=O)N3CCN(c4cc(C)ccc4C)CC3)c(=O)oc12,56%
11,Cc1ccc(S(=O)(=O)C(CNC(=O)c2ccc(F)c(F)c2)c2ccco2)cc1 (stereo unspecified),-5% (active)
12,O=C(CCn1cnc2onc(-c3ccc(F)cc3)c2c1=O)N1CCN(c2ccccc2)CC1,60%
13,Cc1nc2ccc(NC(=O)C3CCCCC3)cc2c(=O)n1Cc1ccccc1,63%
14,CCn1c(SCc2ccccc2)nnc1-c1cccnc1,75%
15,CC1CC(C)CN(C(=O)Cn2cnc3c2c(=O)n(C)c(=O)n3C)C1 (stereo unspecified),107%
16,CCOC(=O)C1CCN(C(=O)c2ccc(-n3ccc4ccccc43)s2)CC1,72%
17,Cc1cccc(N2CCN(C(=O)c3nn(C)c4c3CS(=O)(=O)c3ccccc3-4)CC2)c1C,67%
18,COc1ccc(OCCn2cnc3ccccc32)cc1,85%
19,CCN(CC)c1nc2c(S(=O)(=O)c3cccc(Cl)c3)nnn2c2ccsc12,62%

row,Compound,survival
1,CCCN1C(=O)c2[nH]nc(-c3ccccc3O)c2C1c1cccc(OCc2ccccc2)c1 (stereo unspecified),8% (active)
2,COc1ccc(-c2nc3ccccc3o2)cc1NC(=O)c1ccc(N2CCC(C)CC2)c([N+](=O)[O-])c1,66%
3,O=S(=O)(Nc1nc2n(n1)C(c1ccccc1)C=C(c1ccc(Cl)cc1)N2)c1ccccc1 (stereo unspecified),47% (active)
4,CCCOC(=O)C1=C(C)OC23OC(N)=C(C#N)C12C(=O)c1ccccc13 (stereo unspecified),80%
5,O=C(CSc1nnnn1C1CCCC1)c1ccc2c(c1)OCCO2,70% (active)
6,COc1ccc(NC(=O)CN2C(=O)CCc3cc(S(=O)(=O)N4CCOCC4)ccc32)c(OC)c1,80%
7,Cc1ccc(NC(=O)CSc2nc(=O)cc(N)n2-c2ccccc2)cc1,87%
8,Cc1ccc(Cn2c(SCc3ccc(C(=O)NC4CCCCC4)cc3)nc3ccncc32)cc1,71%
9,COc1ccc(Br)cc1CNC(=O)c1cnc2sc(N3CCC(C)CC3)nn2c1=O,78%
10,COc1cccc(CNC(=O)c2cc(-c3cccc(OC)c3)n[nH]2)c1,71%
11,COc1ccccc1NC(=O)c1cn(-c2ccccc2)nc1-c1ccccc1,95%
12,COc1ccc(CNC(=O)CCc2cn(C)c3ccccc23)cc1,57%
13,COc1cccc(C(=O)Nc2ccc3nc(N4CCC(C)CC4)cc(C)c3c2)c1,47%
14,COc1cc(Cl)c(C)cc1NC(=O)CSc1cc(=O)n(C)c2cc(Cl)ccc12,63%
15,O=c1c(NCc2cccs2)nccn1-c1ccccc1,68%
16,CCc1ccc(OCC(=O)Nc2ccc(Cl)c(-c3nc4cc(C)cc(C)c4o3)c2)cc1,35% (active)
17,CCc1ccccc1NC(=O)c1ccc2nc(C(C)C)oc2c1,73%
18,CCOC(=O)c1cccc(Nc2cc(-c3ccccc3)ncn2)c1,15% (active)
